# Bioassay records (PubChem)
# KB-3-1 tox – kills parental KB-3-1 adenocarcinoma cells. KB-3-1 viability, CellTiter-Glo ATP luminescence, 72 h. Potency, µM (doses to about 46.1 µM), most hits filed as cytotoxic. AID 1347075. 400,000 tested, 1.4% active; further: on the % scale 0 is the no-effect control and ±100 the full control effect; nearly all actives have a fitted effect of over 60% in size
#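 Multi-concentration cytotoxicity screen in KB-3-1 cells grown in DMEM lacking phenol red with 10% FBS. After 72 h at 37 °C with compound, ATP-dependent luminescence was recorded.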
# HT1080-NT tox – kills 2HG-producing HT-1080-NT fibrosarcoma cells; HT-1080-NT fibrosarcoma viability, CellTiter-Glo ATP luminescence, 48 h; Potency, µM (titrated, usually from 46.1 µM), without a hit: at the top dose activity, negative = less viability, most hits filed as cytotoxic; 360,000 tested, 1.6% active; AID 686970;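 further: NT is the 2HG producing partner of a matched IDH1 knockdown line; 0% = DMSO-treated cells and -100% = media-only wells without cells; nearly all actives have a fitted effect of over 55% in size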
#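 Viability by CellTiter-Glo luminescence after 48 h compound exposure at 37C of HT-1080-NT cells (750/well, RPMI, 5% FBS). % activity scaled between DMSO wells and medium-only wells, then curve-fitted and categorized by curve class.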
# HT1080 IDH1KD tx – HT-1080 IDH1 knockdown cell toxicity (counter line); Potency, µM (doses to about 46.1 µM), for the others: top-dose activity, negative = toxicity, most hits filed as cytotoxic; 360,000 tested, 2% active; HT-1080 IDH1 knockdown viability, ATP luminescence, 48 h;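 further: 0% = DMSO wells and -100% = cell-free medium wells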
#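 Assay cells: HT-1080 with IDH1 knockdown, 750 per well, RPMI/5% FBS. Exposure: 48 h at 37 °C following 2 h pre-incubation. Read: CellTiter-Glo luminescence; fitted concentration-response, curve class assigned.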
# SW480 rerep – induces DNA re-replication in SW480 colon adenocarcinoma cells | 340,000 tested, 1.8% active | SW480 DNA re-replication, Hoechst DNA content imaging, 48 h | Potency, µM (series often up to 46.1 µM), inactives show at the top dose re-replication activation, actives largely listed as activators | AID 624297; further: % of control where 0% means no effect; nearly all actives have a fitted effect of over 55% in size
#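 Treated cells incubate 48 hr (37 C, 5% CO2), are stained 40 min with Hoechst, and nuclear fluorescence is enumerated; a rise in nuclei with high DNA signal marks re-replication.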
# MCF10A rerep – inducers of DNA re-replication in MCF 10A breast cells. 350,000 tested, 2.9% active. Potency, µM (titrated, usually from 46.1 µM), for the others: at the highest dose activity, positive = re-replication, most hits filed as activators. AID 624296. MCF 10A DNA re-replication, Hoechst nuclear intensity, 48 h; further: % of control where 0% means no effect; nearly all actives have a fitted effect of over 50% in size
# KB-V1 MDR tox – kills drug-selected multidrug resistant KB-V1 cells. AID 1347076. KB-V1 MDR cells viability, CellTiter-Glo, 72 h. 400,000 tested, 3.4% active. Potency, µM (titrated, usually from 46.1 µM), usual class: cytotoxic; further: on the % scale 0 is the no-effect control and ±100 the full control effect; nearly all actives have a fitted effect of over 60% in size
#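 KB-V1, DMEM (no phenol red) + 10% FBS; cpd pin-transferred, titration series; 72 h, 37 degrees C; CellTiter-Glo, luminescence. Data normalized, curve-fit.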
# * hit, by the source's call; i = inactive; ? = inconclusive; . = not tested or not shown; [ ] = dose if it differs, or a comment. Only some compounds are listed: those with a hit (about 7.9% of all), similar ones and a draw of the others. The call rests on the fitted dose curve; in most records, active means well fitted curve in the direction sought with a large enough effect; inconclusive means small, poorly fitted or top-dose-only effect, or another doubt; inactive means no such curve, though single readings can be large; an effect the other way counts as inactive or inconclusive. Potency means the concentration at half of the fitted maximal effect.
SMILES,KB-3-1 tox,HT1080-NT tox,HT1080 IDH1KD tx,SW480 rerep,MCF10A rerep,KB-V1 MDR tox
CNC(=S)N1N=C(c2ccc(C)cc2)CC1c1cc(OC)ccc1OC (stereo not given),12µM*,?,21µM*,?,?,?
COc1ccccc1-c1nc(C#N)c(N2CCCCCC2)o1,i,0%,3%,-14%,?,?
COc1cc(C2CC(=O)N(c3ccccc3)C3=C2C(=O)OC3)cc(OC)c1OC (stereo not given),i,.,.,.,.,i
O=[N+]([O-])c1ccc(S(=O)(=O)Nc2nc3ccccc3nc2Nc2ccccc2)cc1,i,6%,0%,13%,10%,5.2µM*
CC(C)n1c(=S)[nH]c2scc(-c3cccs3)c2c1=O,i,-24%,-13%,-2%,6.5µM*,i
CCCc1cc(=O)[nH]c(SCc2ccccc2)n1,i,-12%,-3%,0%,1%,i
COc1ccc(NS(=O)(=O)c2ccc(N3CCCC3=O)cc2)cn1,?,15µM*,18µM*,21µM*,10µM*,?
CN(CC(=O)Nc1ccc(C#N)cc1)Cc1ccc(Cl)cc1,i,?,?,-4%,?,?
CC(=O)C1=CCC(c2ccc(Cl)c(Cl)c2)N(S(=O)(=O)c2ccc(C)cc2)C1 (stereo not given),i,?,?,.,.,i
CC(=O)Nc1cccc(-c2ccnc3c2CC(C(=O)Nc2ccc(F)c(Cl)c2)O3)c1 (stereo not given),i,?,?,.,.,i
COc1cccc(Nc2ncccc2C(=O)Nc2ccccc2)c1,i,17%,14%,?,23µM*,i
Cc1ccc(S(=O)(=O)c2c(N)n(/N=C/c3ccco3)c3nc4ccccc4nc23)cc1,i,6%,0%,-7%,?,i
Cc1ccc(C(=O)N2CCN(c3cccc(C)c3C)CC2)o1,16µM*,?,?,8%,?,?
COc1c(C(=O)Nc2ccc(Br)cn2)ccc2ccccc12,i,12%,10%,1%,6%,i
O=C(Nc1ccc(Cl)c(C(F)(F)F)c1)C1Cc2c(-c3ccc4c(c3)OCO4)ccnc2O1 (stereo not given),i,?,21µM*,.,.,i
O=C(Nc1ccc(Cl)cc1)c1csc(-c2ccccc2)n1,i,-8%,2%,19%,23µM*,?
O=C(COc1ccccc1)NCc1ccc2c(c1)CCN2C(=O)c1ccc(Cl)cc1,i,.,.,.,.,i
COc1ccc(C)cc1NC(=O)c1ccc(CN2CCc3ccccc3C2)cc1,i,3%,-1%,4%,?,i
CN1CCN(C(=O)c2ccc(Cl)c(S(=O)(=O)N3CCCCC3)c2)CC1,i,0%,-13%,4%,-2%,15µM*
Cn1nnnc1Sc1ncnc2scc(-c3ccc(C(F)(F)F)cc3)c12,?,.,.,6%,2.1µM*,18µM*
O=C(NC(=S)Nc1cccc(Cl)c1N1CCCCC1)c1ccco1,i,11µM*,?,18µM*,?,i
Cc1nnc(NC(=O)C2c3ccccc3Oc3ccccc32)s1,?,-22%,?,?,13µM*,i
O=C(c1ccco1)N(CCC(c1ccccc1)c1ccco1)Cc1ccc(F)cc1 (stereo not given),i,?,?,?,10µM*,7.3µM*
CCOC(=O)N1CCc2c(sc3c2C(=O)NC(c2cc(OC)c(OC)c(OC)c2)N3)C1 (stereo not given),16µM*,.,.,.,.,i
